Screening data as filed in PubChem.
APEX1 inh: APE1 (human) endonuclease inhibition. P27695. AID 2517. recombinant APE1, TAMRA/BHQ-2 abasic DNA cleavage fluorescence. 350,000 tested, 0.35% active. Potency, µM (doses to about 65.8 µM), most hits filed as inhibitors; also: nearly all actives have a fitted effect of over 55% in size
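Measures dequenching upon AP-site incision of a 5'-TAMRA/3'-BHQ-2 THF-containing duplex, 50 nM; human APE1 0.75 nM after 15 min room-temperature exposure to compound; kinetic three-point read at one-minute spacing.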
RECQ1 inh-1: blocks DNA unwinding by human RECQ1; RECQ1 DNA unwinding, red fluorescence kinetic read; 240,000 tested, 0.54% active; Potency, µM (titrated, usually from 57.3 µM), hits mostly inhibitors; P46063; AID 2549; also: nearly all actives have a fitted effect of over 30% in size
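RECQ1T1 50 nM; forked duplex (20 bp + 30-nt ss tails) 200 nM, ATP 2 mM final; pH 8.0, 2 mM MgCl2, 2.5 ug/ml poly(dI-dC); 15 min compound preincubation; discontinuous kinetic read over 2 h at RT.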
BLM helicase inh: blocks DNA unwinding by human BLM helicase | Potency, µM (top dose mostly 56.1 µM), hits mostly inhibitors | AID 2528 | recombinant BLM DNA unwinding, fluorescence dequenching | 350,000 tested, 0.2% active; also: nearly all actives have a fitted effect of over 35% in size
JMJD2E inh: blocks human JMJD2E demethylase activity; B2RXH2; JMJD2E catalytic domain, FDH-coupled NADH fluorescence (FDH is formaldehyde dehydrogenase); Potency, µM (doses to about 57.1 µM), most hits filed as inhibitors; 230,000 tested, 1.6% active; active = well fitted inhibition curve with a large enough effect, not every such curve was filed as active; inconclusive = small, poorly fitted or top-dose-only effect, or another doubt; inactive = no such curve, though single readings can be large or run the other way; also: nearly all actives have a fitted effect of over 50% in size
PKM2 act: activators of human pyruvate kinase M2; P14618; purified PKM2, Kinase-Glo ATP luminescence, activation; response scale: 0% is enzyme alone, no compound; Potency, µM (top dose mostly 57.5 µM), usual class: activators; 260,000 tested, 0.34% active; AID 1631; also: nearly all actives have a fitted effect of over 55% in size
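hPK-M2, >95% pure; 0.1 mM ADP / 0.5 mM PEP final; imidazole pH7.2 buffer w/ 7 mM MgCl2, 50 mM KCl; 1 h RT; Kinase-Glo lum. Intermediate enzyme activity for dual inhibitor/activator qHTS.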
RECQ1 inh conf: confirmation of human RECQ1 helicase inhibitors; shares compounds with RECQ1 inh-1; 610 tested, 28% active; Potency, µM (top dose mostly 229 µM), most hits filed as inhibitors; RECQ1 helicase DNA unwinding, fluorescence; also: nearly all actives have a fitted effect of over 45% in size
ADP FP counter: ADP displacement flagged in RECQ1 inhibitor counter-screen | shares compounds with RECQ1 inh-1 | ADP fluorescence polarization displacement counterscreen | Potency, µM (series often up to 228 µM), actives largely listed as inhibitors | 530 tested, 27% active; also: nearly all actives have a fitted effect of over 45% in size
RECQ1 inh-2: RECQ1 helicase inhibition confirmed, round 2; shares compounds with RECQ1 inh-1; recombinant RECQ1 DNA unwinding, red fluorescence; Potency, µM (series often up to 119 µM), hits mostly inhibitors; 1,100 tested, 15% active; also: nearly all actives have a fitted effect of over 50% in size
A number is an active result; n = inactive; u = inconclusive; x = not tested or not shown; [ ] = dose if it differs, or a comment. Shown is part of a subset that was picked to be rich in hits. Unless noted, calls follow the shape of the dose curve; as a rule, active = well fitted curve in the direction sought with a large enough effect; inconclusive = small, poorly fitted or top-dose-only effect, or another doubt; inactive = no such curve, though single readings can be large; an effect the other way counts as inactive or inconclusive.

SMILES | APEX1 inh | RECQ1 inh-1 | BLM helicase inh | JMJD2E inh | PKM2 act | RECQ1 inh-2 | others
CCCC(=O)Oc1c(Sc2ccc(Cl)cc2)c(C)nn1-c1ccccc1 | x | x | n | x | x | x
C=C1CCC(O)C/C1=C\C=C1/CCCC2(C)C1CCC2C(C)CCCC(C)C (stereo not drawn) | n | n | n | n | x | x
N#CCCCS(=O)(=O)c1nc2ccccc2s1 | n | n | n | n | x | x
CCOC(=O)c1ccc(NC(=S)N2CCSC2c2ccc(Cl)cc2)cc1 (stereo not drawn) | n | u | n | n | n | n
Cc1c(C(=O)Nc2ccccc2)cn2c(nc3ccccc32)c1C#N | n | n | n | u | n | x
CCNc1ncc2nc(-c3ccc(Cl)cc3)c(=O)n(Cc3ccc(F)cc3)c2n1 | n | n | n | x | x | x
CC(C)C1Oc2ccccc2N(CC(=O)N(Cc2ccccn2)CC2CCCO2)C1=O (stereo not drawn) | n | n | n | n | n | x
CCOC(=O)Cc1csc(SCn2nnc3ccccc3c2=O)n1 | n | n | n | n | n | x
COc1ccc(-n2nnnc2SCC(=O)c2ccc(O)c(O)c2)cc1 | u | 13µM | n | 11µM | n | 7.1µM
CC(C)(C)N[S+](=O)([O-])c1cccc(-c2nnc(SCc3ccc(C(=O)O)cc3)n2-c2ccc(F)cc2)c1 | n | x | x | x | x | x
COC(=O)C1=C(C(=O)OC)[C@@H]2Nc3ccccc3[C@@]23C[C@@H](C(=O)OC)N(S(=O)(=O)c2cccs2)C3=N1 | n[12.4 µM] | n[11.5 µM] | n[12.4 µM] | n[11.4 µM] | n[11.5 µM] | x
Cc1cccc(/C=C/C(=O)c2cc(Br)ccc(=O)c2O)c1 | n | u | n | u | n | u
CC(=O)OC[C@@H]1O[C@@H](O/N=C2/C[C@@H](O)[C@@H](O)[C@@H]3[C@@H]4C(=O)N(C(C)(C)C)C(=O)[C@H]4CC[C@H]23)[C@H](OC(C)=O)[C@H](OC(C)=O)[C@@H]1OC(C)=O | u | n[11.5 µM] | n[12.4 µM] | x | x | x
COc1c(C(CC(C)C)OC(C)=O)ccc2c1C(=O)OCc1cc(C)cc(O)c1O2 (stereo not drawn) | n | u | n | n | n | n
CCc1ccc2[nH]c(=O)c(CN(Cc3ccccc3)Cc3nnnn3Cc3ccco3)cc2c1 | u | 32µM | n | u | n | n
O=C(O)CSc1nnc(Cn2c(=O)sc3ccccc32)n1-c1cccc(Cl)c1 | n | n | n | n | n | x | RECQ1 inh conf=n;ADP FP counter=n
O=[N+]([O-])c1cc(-c2nc(-c3ccccc3)no2)ccc1NCc1cccnc1 | x | x | n | x | x | x
C/C(N)=C(/C#N)C(=O)COC(=O)C1Cc2ccccc2CN1S(C)(=O)=O (stereo not drawn) | u | u | n | n | n | u
CCOc1ccc(/C=C/C(=O)c2cc(Br)ccc(=O)c2O)cc1 | n | 22.4µM | n | 31.6µM | n | u
CN(C)C(=O)CSc1ncnc2scc(-c3ccccc3)c12 | n | u | n | n | n | n
CC(Cc1ccc(O)c(O)c1)C(C)Cc1ccc(O)c(O)c1 (stereo not drawn) | u | 2.2µM | n | 22µM | x | x | RECQ1 inh conf=45µM;ADP FP counter=8.9µM
O=C1c2cccc3c2[C@@H](CCC3)CN1[C@@H]1CN2CCC1CC2 | x | x | n | x | x | x
NS(=O)(=O)c1cccc(NS(=O)(=O)c2ccc(/C=C/C(=O)OCC(=O)c3ccc(Br)cc3)cc2)c1 | n | u | n | n | n | n
Cc1cc(C(=O)OCC(=O)NC2CCCC2)c2ccccc2n1 | n | x | x | x | x | x
CCC1=[N+](C)CCn2c(C)ccc21 | n | n | n | n | n | x
S=c1nc(-c2cc(Cl)ccc2Cl)[nH][nH]1 | n | n | n | n | n | x
COC(=O)c1ccc(CC(=O)c2ccc(O)cc2O)o1 | n | n | n | u | n | x
